Results from PubChem BioAssay (EPA / NIEHS).
Where “and” joins values, the source holds several entries; their conditions need not be identical. Identical values can stand only once. Records with an inconclusive call do not appear. Where a structure was tested more than once in an assay, its records may differ in their call. Calls of active or inactive are those of the source. How the source made its calls, unless noted: active means hit-call score of the fitted dose curve at least 0.9, where 1 is the maximum; inconclusive means response in the unintended direction; inactive means score below 0.9.

Key:
[1] = TOX21_p53_BLA_p2_viability: Viability Assessment in the Tox21 HCT-116 p53 Agonism Beta-lactamase Assay, Phase 2 (AID 2283591);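 further: compound exposure lasted 16 h at 37 °C; actives lower the ATP signal meaning cytotoxicity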
How it was run: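 HCT116 p53-bla cells, 4000/well, dosed after 5 h plating (217-fold dilution of DMSO stocks) and incubated 16 h at 37C. Viability taken as cellular ATP by CellTiter-Glo luminescence after 30 min RT; signal loss marks cytotoxicity.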

[2] = target: Cellular tumor antigen p53 (Homo sapiens) (UniProt P04637); assay: TOX21_p53_BLA_p2_ratio: Tox21 HCT-116 p53 Agonism Beta-lactamase Assay, Ratio, Phase 2 (AID 2283592)
Chain of Cellular tumor antigen p53 (Homo sapiens) (P04637 whole entry, looked up): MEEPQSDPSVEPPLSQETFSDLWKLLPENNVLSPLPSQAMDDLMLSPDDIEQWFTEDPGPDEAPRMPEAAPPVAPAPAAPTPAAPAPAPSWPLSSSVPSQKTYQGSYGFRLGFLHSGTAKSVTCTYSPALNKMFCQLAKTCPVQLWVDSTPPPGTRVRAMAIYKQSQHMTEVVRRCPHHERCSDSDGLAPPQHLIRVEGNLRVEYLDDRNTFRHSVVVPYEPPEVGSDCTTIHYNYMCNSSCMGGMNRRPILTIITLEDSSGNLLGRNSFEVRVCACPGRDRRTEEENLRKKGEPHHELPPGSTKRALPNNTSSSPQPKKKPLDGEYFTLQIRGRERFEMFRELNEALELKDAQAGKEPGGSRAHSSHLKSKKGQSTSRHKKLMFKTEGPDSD
How it was run: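 DMSO-normalized, positive-direction endpoint derived from the 460 nm/530 nm FRET ratio in HCT116 p53 beta-lactamase reporter cells exposed 16 h at 37C and loaded with CCF4-AM for 2 h.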

[3] = TOX21_p53_BLA_p3_viability: Viability Assessment in the Tox21 HCT-116 p53 Agonism Beta-lactamase Assay, Phase 3 (AID 2283593);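 further: cells exposed to compound for 16 h before reading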
How it was run: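 HCT116 cells, 4000/well, dosed 5 h after plating by pin transfer (217-fold dilution from DMSO stock) and incubated 16 h at 37C, 5% CO2. Viability read as ATP luminescence with CellTiter-Glo after 30 min at room temperature.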

[4] = target: Cellular tumor antigen p53 (Homo sapiens) (UniProt P04637); assay: TOX21_p53_BLA_p3_ratio: Tox21 HCT-116 p53 Agonism Beta-lactamase Assay, Ratio, Phase 3 (AID 2283596)
How it was run: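 Cells were seeded at 4000/well, rested 5 h at 37C, then dosed with DMSO compound solutions (217-fold dilution) for 16 h. CCF4-AM substrate was loaded for 2 h at room temperature, and the 460/530 nm emission ratio was fitted for gain of signal versus DMSO.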

[5] = TOX21_p53_BLA_p4_viability: Viability Assessment in the Tox21 HCT-116 p53 Agonism Beta-lactamase Assay, Phase 4 (AID 2283597);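 further: hits lower the luminescence signal meaning cytotoxicity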
How it was run: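 In this multiplexed secondary endpoint, HCT116 cells (4000 per well, compound at 5 h, 16 h treatment) received CellTiter-Glo after the beta-lactamase read. Luminescence after 30 min RT reflects ATP, and falling signal marks cytotoxicity.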

[6] = target: Cellular tumor antigen p53 (Homo sapiens) (UniProt P04637); assay: TOX21_p53_BLA_p5_ratio: Tox21 HCT-116 p53 Agonism Beta-lactamase Assay, Ratio, Phase 5 (AID 2283599)
How it was run: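 HCT-116 p53-bla cells (4000/well) plated 5 h, dosed with compound (217-fold DMSO dilution) for 16 h at 37 C; CCF4-AM substrate 2 h at room temperature. Activity is the 460/530 nm emission ratio (405 nm excitation), fitted in gain-of-signal direction versus DMSO.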

[7] = TOX21_p53_BLA_p5_viability: Viability Assessment in the Tox21 HCT-116 p53 Agonism Beta-lactamase Assay, Phase 5 (AID 2283600)
How it was run: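 Here cell health was gauged by ATP levels in wells holding 4000 cells, each treated 16 h with DMSO-delivered compounds at 217-fold dilution; reduced luminescence marked toxicity.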

[8] = target: Cellular tumor antigen p53 (Homo sapiens) (UniProt P04637); assay: TOX21_p53_BLA_p4_ratio: Tox21 HCT-116 p53 Agonism Beta-lactamase Assay, Ratio, Phase 4 (AID 2283601)
How it was run: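 HCT-116 p53 beta-lactamase reporter cells (4000/well) preincubated 5 h, then compound (217-fold dilution of DMSO stock) for 16 h at 37C. CCF4-AM substrate added 2 h at room temperature; 460/530 nm emission ratio fitted upward versus DMSO.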

[9] = target: Estrogen receptor (Homo sapiens) (UniProt P03372); assay: NVS_NR_hER: NovaScreen (NVS) Nuclear Receptor Binding Assay for human Estrogen Receptor (ER) (AID 2283348)
Chain of Estrogen receptor (Homo sapiens) (P03372 whole entry, looked up): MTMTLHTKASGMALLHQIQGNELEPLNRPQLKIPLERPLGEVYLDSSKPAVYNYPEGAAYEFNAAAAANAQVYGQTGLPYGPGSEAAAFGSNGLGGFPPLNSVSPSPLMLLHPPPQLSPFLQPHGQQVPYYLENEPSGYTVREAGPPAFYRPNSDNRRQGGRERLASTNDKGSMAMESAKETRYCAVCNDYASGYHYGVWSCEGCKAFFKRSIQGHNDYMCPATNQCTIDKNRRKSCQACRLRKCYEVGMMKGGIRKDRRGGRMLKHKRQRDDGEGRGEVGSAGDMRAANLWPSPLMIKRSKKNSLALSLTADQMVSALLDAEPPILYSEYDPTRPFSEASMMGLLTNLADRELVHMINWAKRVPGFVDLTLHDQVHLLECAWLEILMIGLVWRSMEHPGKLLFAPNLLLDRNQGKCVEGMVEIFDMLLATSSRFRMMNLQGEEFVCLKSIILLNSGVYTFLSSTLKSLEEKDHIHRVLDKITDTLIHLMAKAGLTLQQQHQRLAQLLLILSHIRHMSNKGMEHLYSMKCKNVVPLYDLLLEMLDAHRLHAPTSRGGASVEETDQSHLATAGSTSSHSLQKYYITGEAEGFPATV
How it was run: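 MCF7-derived receptor extract, radiolabelled ligand, competitive displacement. Read: scintillation counts at 18 h. DMSO = negative control/baseline. Primary 25 uM duplicate; follow-up concentration–response.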

[10] = CCTE_Harrill_HTTr_Viability_MCF7: CCTE's 6-hour Cell Viability Assessment for the High-Throughput Transcriptomics (HTTr) Platform, in MCF-7 cells cultured in DMEM + 10% fetal bovine serum, Harrill Lab (AID 2284010; active means hit-call score of the fitted dose curve at least 0.9, where 1 is the maximum; inactive means score below 0.9)
How it was run: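 PI exclusion, high-content imaging; 8-pt dilution series, 6 h exposure; bidirectional fit vs DMSO (neg. ctrl/baseline); gain of signal = loss of membrane integrity.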

[11] = CCTE_Harrill_HTTr_Apoptosis_MCF7: CCTE's 6-hour Apoptosis Assessment for the High-Throughput Transcriptomics (HTTr) Platform, in MCF-7 cells cultured in DMEM + 10% fetal bovine serum, Harrill Lab (AID 2284011; active means hit-call score of the fitted dose curve at least 0.9, where 1 is the maximum; inactive means score below 0.9)
How it was run: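 Apoptosis in MCF-7 cells grown in DMEM with 10% fetal bovine serum was scored after a six hour exposure by high content imaging of caspase-3/7 activation (CellEvent Caspase 3/7 Green), with DMSO serving as negative control and baseline.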

Measured: AC50

CC(C)(C)c1ccc(C(O)CCCN2CCC(C(O)(c3ccccc3)c3ccccc3)CC2)cc1 (stereo unspecified)
active: [1] 34.4 µM | [2] 42.7 µM | [3] 37.9 µM and 31.8 µM | [4] 43.3 µM and 39.2 µM | [5] 32.4 µM | [8] 42.2 µM
inactive: [1] | [5] | [6] | [7] | [8]

CCN(CC)CCOC(=O)C(c1ccccc1)c1ccccc1
inactive: [1]

CCOc1nc2cccc(C(=O)OC(C)OC(=O)OC3CCCCC3)c2n1Cc1ccc(-c2ccccc2-c2nn[nH]n2)cc1 (stereo unspecified)
active: [2] 14 µM | [3] 13 µM | [4] 34 µM | [5] 13.4 µM | [6] 15.7 µM | [7] 7.02 µM | [8] 24.4 µM
inactive: [9] | [10] | [11]

CCCCCCCCCCCCN(CCO)CCO
active: [1] 69.7 µM | [2] 46.9 µM | [3] 64.3 µM | [4] 49.2 µM | [5] 53.4 µM | [6] 75.6 µM | [7] 59.3 µM | [8] 69.1 µM

S=c1nc[nH]c2nc[nH]c12
inactive: [1] | [7]
active: [1] 1.56 µM | [2] 7.89 µM and 10.1 µM | [3] 674 nM and 2.62 µM | [4] 9.95 µM and 8 µM | [5] 1.65 µM and 3 µM | [6] 11.1 µM and 8.01 µM | [8] 6.3 µM and 6.4 µM

COC(=O)CCCC(=O)O
inactive: [9] | [1] | [2] | [3] | [4] | [7] | [8]

COc1cc(C(=S)N2CCOCC2)cc(OC)c1OC
inactive: [1] | [2]

Cc1cc(Br)ccc1NC(=O)CCl
inactive: [9]
active: [1] 69.3 µM | [2] 23.2 µM | [3] 46.1 µM | [4] 13.3 µM | [5] 58.3 µM | [6] 13.3 µM | [7] 46.1 µM | [8] 25.3 µM

COc1ccc2cc3[n+](cc2c1OC)CCc1cc2c(cc1-3)OCO2
inactive: [1] | [2] | [3] | [4] | [5] | [6] | [7] | [8]
active: [1] 20.8 µM | [2] 4.58 µM | [3] 41.2 µM | [5] 28.5 µM | [6] 66.7 µM | [8] 53.1 µM

CC(C)(C)CC(C)(C)c1ccc(OCCO)cc1
inactive: [1] | [2] | [3] | [4] | [5] | [6] | [7] | [8]
active: [2] 5.43 µM | [5] 35.6 µM

CCN(Cc1cccc(S(=O)(=O)O)c1)c1ccccc1
inactive: [9] | [1] | [4] | [5] | [6] | [7]

CCCCCOC(=O)CCCC
inactive: [1] | [2] | [3]

CC(COc1ccccc1)N(CCCl)Cc1ccccc1 (stereo unspecified)
active: [3] 54.6 µM and 79.1 µM | [4] 23.1 µM
inactive: [1] | [2] | [3] | [4] | [5] | [6] | [7] | [8] | [10] | [11]

CC1(C)[C@@H](O)CC[C@]2(C)[C@H]3C(=O)C=C4[C@@H]5C[C@@](C)(C(=O)O)CC[C@]5(C)CC[C@@]4(C)[C@]3(C)CC[C@@H]12
active: [3] 61.4 µM and 22.5 µM | [4] 46.4 µM | [6] 43.1 µM | [7] 30.6 µM and 33.5 µM
inactive: [1] | [2] | [3] | [4] | [5] | [6] | [7] | [8]

O=C(CCCCCCC(=O)Nc1ccccc1)NO
active: [2] 420 nM and 686 nM | [4] 0.874 µM | [5] 4.47 µM and 7.11 µM | [6] 1.08 µM and 842 nM | [8] 904 nM and 534 nM
inactive: [1] | [3] | [4] | [7]

CCO[Si](C)(CCCOCC1CO1)OCC (stereo unspecified)
inactive: [1] | [2] | [3] | [4] | [5] | [6]

NC(=O)NNc1ccccc1
active: [4] 0.000125 µM | [8] 6.08e-05 µM
inactive: [1] | [2] | [3] | [4] | [5] | [6] | [7] | [8]

O=[N+]([O-])c1cccc(C(F)(F)F)c1
inactive: [1] | [2] | [3] | [4]

OCc1cc(C(O)CNCCCCCCOCCCCc2ccccc2)ccc1O (stereo unspecified)
inactive: [1] | [2] | [3] | [4] | [5] | [6] | [7] | [8]
active: [5] 28.2 µM

CCOC(=O)c1c(C)n(C)c2ccc(O)cc12
inactive: [1] | [2] | [3] | [4] | [5] | [6]

O=S(=O)(O)c1ccc2nc(-c3ccccc3)[nH]c2c1
inactive: [2] | [3] | [4] | [7] | [8]
active: [1] 30.2 µM and 19.9 µM | [3] 15.6 µM | [5] 33.8 µM and 23 µM | [7] 24.8 µM

CC(=O)Nc1ccc(C=NNC(N)=S)cc1
inactive: [1] | [2] | [3] | [4] | [5] | [6]

COC1=C(OC)C(=O)C(C/C=C(\C)CC/C=C(\C)CC/C=C(\C)CC/C=C(\C)CC/C=C(\C)CC/C=C(\C)CC/C=C(\C)CC/C=C(\C)CC/C=C(\C)CCC=C(C)C)=C(C)C1=O
inactive: [1] | [2] | [3] | [4] | [5] | [6] | [7] | [8]
active: [4] 42.8 µM

NC[C@H]1O[C@H](O[C@H]2[C@H](O)[C@@H](O[C@H]3O[C@H](CO)[C@@H](O)[C@H](N)[C@H]3O)[C@H](N)C[C@@H]2N)[C@H](O)[C@@H](O)[C@@H]1O
inactive: [1] | [2] | [3] | [4] | [5] | [7] | [8]
active: [2] 3.79 µM | [6] 3.34 µM
